Measurements: ChEMBL document CHEMBL1201862, “PubChem BioAssay data set” (2004)
In all, about 57,000 sequences went through this assay and about 4,100 (7.2%) were called active. Cut-off read from the data, not from the text of the source: active = GI50 up to about 1.1 µM and inactive = higher. Not all results are given here. Potency and affinity values are given separately.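 Method: 48-hour compound exposure of cells in 96-well plates, five concentrations, linear interpolation of endpoints. GI50 marks 50% less growth.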

Test system: SK-MEL-5
Experiment: NCI tumour cell line growth inhibition, 48 h

Row | Substance | GI50 [µM]
1 | cis-Bis[[(trimethylsilyl)methyl]amino]tetrachloroplatinum(IV), CHEMBL2146191 | 3.48
2 | [Bis(aminomethyl)tetramethylenesilane]tetrachloropaltinum(IV), CHEMBL2146189 | 5.77
3 | CISPLATIN, CHEMBL11359 | 2.69
4 | [Bis(aminomethyl)tetramethylenesilane]dichloropaltinum(II), CHEMBL2146205 | 14.8
5 | [Bis(aminomethyl)pentamethylenesilane]dichloropaltinum(II), CHEMBL2146202 | 3.3
6 | [Bis(aminomethyl)diethylsilane]tetrachloroplatinum(IV), CHEMBL2146203 | 73.8
7 | [Bis(aminomethyl)ethylmethylsilane]tetrachloroplatinum(IV), CHEMBL2146192 | 1.15
8 | [Bis(aminomethyl)pentamethylenesilane]tetrachloropaltinum(IV), CHEMBL2146204 | 3.21
9 | mu-(1,7-nanodiamine-N,N')bis-(cis-aminedichloroplatimum (II)), CHEMBL2146215 | 5.82
10 | [Bis(aminomethyl)dimethylsilane]dichloroplatinum (II), CHEMBL2146201 | 11.2
11 | [Bis(aminomethyl)dimethylsilane]tetrachloroplatinum(IV), CHEMBL2146190 | 3.85
